Several values for one entry are separate records, joined by “and”; a condition that tells them apart may be missing. Equal values may be shown once. Activity calls are given as the source filed them.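 How the source made its calls, unless noted: active means normalized viability below 100% at a tested concentration; inactive means the rest.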
Experiments:
[1] = tested on: Hepatitis C virus NS3 helicase; test: blockers of NS3h binding to ssDNA – biochemical, fluorescence polarization, LOPAC1280 library, primary screen (AID 687035; in the data active means inhibition above about 37%); settings: Purified HCV NS3 helicase, Cy5-dT15 ssDNA binding fluorescence polarization; stronger effect = higher value; concentration not given here
[2] = compounds altering Cy5-DNA-NS3h complex signal – biochemical, LOPAC1280, artefact control for HCV NS3 helicase inhibitor project (AID 687037; call rule not given here); settings: Cy5-DNA-NS3h complex fluorescence interference counterscreen
[3] = Wnt pathway potentiators raising nuclear beta-catenin – imaging, WNT3A-conditioned medium, mouse C2C12, NPC library, primary screen (AID 1117326; in the data active means nuclear beta-catenin stimulation mostly above about 4.2%, no sharp cut-off; inactive means mostly below about 10%); settings: stronger effect = higher value
[4] = stimulators of insulin release from INS-1E, primary screen, cell-based, 5 mM glucose, NPC library (AID 1117329;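 active means compound raises insulin release from rat beta cells at 5 mM glucose, no numeric limit stated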); settings: rat INS-1E insulin secretion, at 10 µM, stronger effect = higher value
[5] = growth inhibition of GSK3B-pretreated HCT116 cells – cell-based, CellTiter-Glo, 0.2 to 20 µM (AID 1117336;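 active means compounds lowering colon cancer cell viability after pretreatment blocking the GSK3B kinase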); settings: HCT116 viability after GSK3B inhibitor, at 20 µM, stronger effect = higher value
[6] = inhibition of endothelial tube formation, primary screen, imaging, VEGF stimulated, CD31 staining, tube area, NPC library (AID 1117340;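 active means compound that reduces growth-factor-driven endothelial tube area in a mixed cell culture, no cutoff stated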); settings: VEGF-stimulated ADSC/ECFC co-culture, at 10 µM, stronger effect = higher value
[7] = GLP1 release stimulators, primary, NCI-H716, NPC library (AID 1117341;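 active means compound raises GLP1 secretion from the human gut endocrine cells, with no numeric limit stated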); settings: NCI-H716 cells, at 10 µM, stronger effect = higher value
[8] = HCT116 colon cancer cell growth inhibition, primary screen, CellTiter-Glo luminescence, NPC library (AID 1117342;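 active means compounds that lower survival of HCT116 colon cancer cells in the luminescence readout, no numeric limit stated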); settings: at 20 µM (top of the series)
[9] = reduced SW480 viability measured with CellTiter-Glo, NPC library, primary (AID 1117343;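 active means compounds that lower viability of the colon cancer cells in the luminescence readout, with no numeric limit stated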); settings: CellTiter-Glo luminescence; at 20 µM (top of the series)
[10] = NPC library primary testing for decreased DLD-1 cell viability via CellTiter-Glo (AID 1117346;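 active means compounds that lower survival of DLD-1 colon cancer cells in the luminescence readout, no cutoff given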); settings: DLD-1 viability, CellTiter-Glo luminescence; at 20 µM (top of the series)
[11] = viability loss with induced miR-34 in A549 – imaging, A549 dox-inducible miR-34, nuclei and caspase counts, primary screen (AID 1347080;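 active means compounds whose cell count with miR-34 switched on is under 0.7 times the count with it off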); settings: A549 miR-34 inducible, Hoechst nuclei count, 48 h
[12] = MELAS cybrid and Rieske KO viability enhancers – cell-based, MELAS cybrids, Rieske KO mouse fibroblasts, CellTiter-Glo, primary screen (AID 1508586;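 active means mean z-score across replicates of 1.96 or higher in either the MELAS or the Rieske mutant cell line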;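 further: z relative to plate mean and SD of compound and empty wells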); settings: low glucose
[13] = drug combination growth inhibition, ovarian cancer – cell-based, oncology-focused library, rucaparib conditional, profiling panel (AID 1508598); settings: patient-derived ovarian cancer cells, CellTiter-Glo viability, 144 h, stronger effect = lower value
[14] = galactose survival enhancers in mitochondrial complex I cybrids – cell-based, galactose medium, ATP luminescence, primary screen (AID 1645843;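 active means z-score of at least 1.8 in each of two replicates, scored against plate mean and spread of sample wells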;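 further: positive z means more ATP and so rescue of galactose-driven cybrid death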); settings: complex I mutant cybrid cells, 72 h, stronger effect = higher value
[15] = P. berghei load reduction in hepatocytes – cell-based, HepG2, luciferase luminescence, HepG2 viability, primary screen (AID 624349; in the data active means parasite load remaining mostly below about 12%, no sharp cut-off; inactive means mostly above about 10%;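 further: 100% = mean of DMSO negative control wells on the same plate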); settings: P. berghei liver stage in HepG2, luciferase luminescence, concentration not given here; parasite load remaining: stronger effect = lower value; viability: measured here: HepG2 viability without parasites
[16] = tested on: Aerobactin synthetase IucA (Klebsiella pneumoniae, hypervirulent); test: biochemical IucA inhibition screen of LOPAC library by absorbance (AID 1346212; call rule not given here;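 further: 100% = no compound wells and 0% = no enzyme wells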); settings: IucA enzyme assay, absorbance (OD) readout; stronger effect = lower value;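 tested at 8 µM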
[17] = measured here: relative caspase fold change +Dox/-Dox
[18] = measured here: total cells with miR-34 induction, stronger effect = lower value
[19] = measured here: total cells without miR-34 induction
[20] = MELAS cybrid survival, CellTiter-Glo 48 h, stronger effect = higher value
[21] = Rieske KO mouse fibroblast survival, CellTiter-Glo 72 h

Cn1c(CCCC(=O)O)nc2cc(N(CCCl)CCCl)ccc21
inactive: inhibition [1] -4% | fluorescence ratio (interference) [2] 1 | nuclear beta-catenin stimulation ([3]; at 10 µM) 3% | insulin secretion stimulation [4] 0.9% | viability decrease [5] -12.4% | GLP1 secretion stimulation [7] -0.7% | inhibition of viability [8] 6.5% | viability decrease (inhibition) [9] 18.4% | viability decrease (inhibition) [10] -5.7% | fold change ([11]; stronger effect = lower value) 1.1 and 0.89 | z-score [12, 20] -0.517 | viability ([13]; at 0.000305 µM, OCI-C5x cells, with rucaparib 10 µM, 100% = cells with rucaparib alone) 103% | viability ([13]; at 0.000305 µM, OCI-C5x cells, without rucaparib) 107% | viability ([13]; at 0.000305 µM, OCI-P5x cells, with rucaparib 20 µM, 100% = cells with rucaparib alone) 107% | viability ([13]; at 0.000305 µM, OCI-P5x cells, without rucaparib) 101% | viability ([13]; at 0.00122 µM, OCI-P5x cells, without rucaparib) 102% | viability ([13]; at 0.00488 µM, OCI-C5x cells, with rucaparib 10 µM, 100% = cells with rucaparib alone) 104% | viability ([13]; at 0.00488 µM, OCI-C5x cells, without rucaparib) 104% | viability ([13]; at 0.00488 µM, OCI-P5x cells, with rucaparib 20 µM, 100% = cells with rucaparib alone) 103% | viability ([13]; at 0.00488 µM, OCI-P5x cells, without rucaparib) 109% | viability ([13]; at 0.0195 µM, OCI-C5x cells, with rucaparib 10 µM, 100% = cells with rucaparib alone) 105% | viability ([13]; at 0.0195 µM, OCI-P5x cells, without rucaparib) 100% | viability ([13]; at 0.0781 µM, OCI-C5x cells, with rucaparib 10 µM, 100% = cells with rucaparib alone) 109% | viability ([13]; at 0.313 µM, OCI-C5x cells, with rucaparib 10 µM, 100% = cells with rucaparib alone) 104% | viability ([13]; at 0.313 µM, OCI-C5x cells, without rucaparib) 101% | viability ([13]; at 1.25 µM, OCI-C5x cells, with rucaparib 10 µM, 100% = cells with rucaparib alone) 124% | viability ([13]; at 5 µM, OCI-C5x cells, with rucaparib 10 µM, 100% = cells with rucaparib alone) 106% | z-score [14] 0.31
0.9%: nuclear beta-catenin stimulation ([3]; stimulation, at 2 µM)
8630 and 6450: cell count [11, 18]
-0.135: z-score [12, 21]
active: tube area decrease [6] 44.6% | viability ([13]; at 0.00122 µM, OCI-C5x cells, with rucaparib 10 µM, 100% = cells with rucaparib alone) 97.3% | viability ([13]; at 0.00122 µM, OCI-C5x cells, without rucaparib) 99.1% | viability ([13]; at 0.00122 µM, OCI-P5x cells, with rucaparib 20 µM, 100% = cells with rucaparib alone) 99.9% | viability ([13]; at 0.0195 µM, OCI-C5x cells, without rucaparib) 99.7% | viability ([13]; at 0.0195 µM, OCI-P5x cells, with rucaparib 20 µM, 100% = cells with rucaparib alone) 93.4% | viability ([13]; at 0.0781 µM, OCI-C5x cells, without rucaparib) 97.6% | viability ([13]; at 0.0781 µM, OCI-P5x cells, with rucaparib 20 µM, 100% = cells with rucaparib alone) 92.7% | viability ([13]; at 0.0781 µM, OCI-P5x cells, without rucaparib) 96.4% | viability ([13]; at 0.313 µM, OCI-P5x cells, with rucaparib 20 µM, 100% = cells with rucaparib alone) 95% | viability ([13]; at 0.313 µM, OCI-P5x cells, without rucaparib) 74.7% | viability ([13]; at 1.25 µM, OCI-C5x cells, without rucaparib) 97.4% | viability ([13]; at 1.25 µM, OCI-P5x cells, with rucaparib 20 µM, 100% = cells with rucaparib alone) 92.4% | viability ([13]; at 1.25 µM, OCI-P5x cells, without rucaparib) 79.4% | viability ([13]; at 5 µM, OCI-C5x cells, without rucaparib) 93% | viability ([13]; at 5 µM, OCI-P5x cells, with rucaparib 20 µM, 100% = cells with rucaparib alone) 80.1% | viability ([13]; at 5 µM, OCI-P5x cells, without rucaparib) 84.8%
0.645 and 1.16: fold change [11, 17]
7880 and 7250: cell count [11, 19]

COc1ccc(C(=O)c2c(C)n(CCN3CCOCC3)c3ccccc23)cc1
159%: viability [15]
1.25: fold change [11, 17]
9440: cell count [11, 18]
0.082: z-score [12, 21]
active: viability decrease [5] 75% | inhibition of viability [8] 54% | viability decrease (inhibition) [9] 65%
10500: cell count [11, 19]
inactive: parasite load remaining [15] 50.5% | nuclear beta-catenin stimulation ([3]; at 10 µM) 1.2% | insulin secretion stimulation [4] -0.5% | tube area decrease [6] 8.1% | GLP1 secretion stimulation [7] 1.7% | viability decrease (inhibition) [10] 39.5% | fold change ([11]; stronger effect = lower value) 0.898 | z-score [12, 20] 0.332 | z-score [14] 0.375
0.9%: nuclear beta-catenin stimulation ([3]; stimulation, at 2 µM)

CC[N+](CC)(CC)CC
0.6%: nuclear beta-catenin stimulation ([3]; stimulation, at 2 µM)
inactive: inhibition [1] 14% | fluorescence ratio (interference) [2] 1 | nuclear beta-catenin stimulation ([3]; at 10 µM) 3.6% | insulin secretion stimulation [4] 0.7% | viability decrease [5] -2% | tube area decrease [6] 1.4% | GLP1 secretion stimulation [7] -1.5% | inhibition of viability [8] -13.1% | viability decrease (inhibition) [10] 1.35% | remaining activity [16] 93.6% | fold change ([11]; stronger effect = lower value) 0.929 | z-score [14] 0.685
active: viability decrease (inhibition) [9] 95.5%
10600: cell count [11, 19]
9810: cell count [11, 18]
1.25: fold change [11, 17]

— PubChem BioAssay
